Measured values: PubChem BioAssay (EPA / NIEHS)
The source made the active and inactive calls. How the source made its calls: active means hit-call score of the fitted dose curve at least 0.9, where 1 is the maximum; inactive means score below 0.9.

system: not listed separately; experiment: CCTE_Padilla_ZF_Score.Blood_pooling: CCTE's 144 Hour Post-fertilization zebrafish Assay Score for Blood Pooling, Padilla Lab (AID 2284415)
How it was run: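 Wild-type outbred zebrafish embryos, one per well in 10% Hanks', exposed from 6–8 hpf in sealed plates at 26C on 14:10 h light:dark, rinsed at 5 dpf. Blinded stereomicroscope scoring of blood pooling at 6 dpf; gain-of-signal versus DMSO.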

Row | SMILES | outcome
1 | O=P(O)(O)OCCC(F)(F)C(F)(F)C(F)(F)C(F)(F)C(F)(F)C(F)(F)F | inactive
2 | NC(=O)C(F)(F)C(F)(F)C(F)(F)C(F)(F)F | inactive
3 | FC(F)(F)C(F)(F)C(F)(F)C(F)(F)C(F)(F)CCI | inactive
4 | O=C(O)C(F)(F)C(F)(F)C(F)(F)C(F)(F)C(F)(F)C(F)(F)C(F)(F)C(F)(F)Cl | inactive
5 | FC(F)(F)C(F)(F)C(F)(F)C(F)(F)C(F)(F)C(F)(F)C(F)(F)C(F)(F)F | inactive
6 | OCC(F)(F)C(F)(F)C(F)(F)C(F)F | inactive
7 | FC(F)(F)C(F)(F)C(F)(F)C(F)(F)CCI | inactive
8 | FC(F)(F)C(F)(F)C(F)(F)C(F)(F)C(F)(F)C(F)(F)C(F)(F)C(F)(F)CCS | inactive
9 | FC(F)(F)C(F)(F)C(F)(F)C(F)(F)C(F)(F)C(F)(F)CC1CO1 (stereo unspecified) | inactive
10 | O=C(O)C(F)(OC(F)(F)C(F)(OC(F)(F)C(F)(OC(F)(F)C(F)(F)C(F)(F)F)C(F)(F)F)C(F)(F)F)C(F)(F)F (stereo unspecified) | inactive
11 | FC(F)(Br)C(F)(F)C(F)(F)C(F)(F)C(F)(F)C(F)(F)Br | inactive
12 | O=C(O)C(F)(OC(F)(F)C(F)(OC(F)(F)C(F)(F)C(F)(F)F)C(F)(F)F)C(F)(F)F (stereo unspecified) | inactive
13 | O=C(O)C(F)(F)C(F)(F)C(F)(F)C(F)(F)F | inactive
14 | N=C(N)C(F)(F)C(F)(F)C(F)(F)C(F)(F)C(F)(F)C(F)(F)C(F)(F)F | inactive
15 | CC(C)(C)C(=O)CC(=O)C(F)(F)C(F)(F)C(F)(F)F | inactive
16 | C=CC(=O)OCC(F)(F)C(F)(F)C(F)(F)C(F)(F)COC(=O)C=C | inactive
17 | O=C(O)C(F)(F)C(F)(F)C(F)F | inactive
18 | Cc1ccc(S(=O)(=O)OCC(F)(F)C(F)(F)C(F)(F)C(F)(F)C(F)(F)C(F)F)cc1 | inactive
19 | O=C(Cl)C(F)(F)C(F)(F)C(F)(F)C(F)(F)C(F)(F)C(F)(F)C(F)(F)C(F)(F)F | inactive
20 | FC(F)(I)C(F)(F)C(F)(F)C(F)(F)I | inactive
21 | FC(F)(F)C(F)(F)C(F)(F)C(F)(F)C(F)(F)C(F)(F)CCS | inactive

system: not listed separately; experiment: CCTE_Padilla_ZF_Score.Any: CCTE's 144 Hour Post-fertilization zebrafish Assay Score for Any Mortality or Malformation, Padilla Lab (AID 2284416)
How it was run: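 Wild-type zebrafish embryos with chorions, one per well in 10% Hanks' from 6–8 hpf, dosed in sealed plates at 26 C, 14:10 h light:dark; rinsed at 5 dpf; blinded scoring at 6 dpf for death or malformation, versus DMSO.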

Row | SMILES | outcome | AC50
22 | O=P(O)(O)OCCC(F)(F)C(F)(F)C(F)(F)C(F)(F)C(F)(F)C(F)(F)F | inactive | 
23 | NC(=O)C(F)(F)C(F)(F)C(F)(F)C(F)(F)F | inactive | 
24 | FC(F)(F)C(F)(F)C(F)(F)C(F)(F)C(F)(F)CCI |  | 31.9 µM (active)
25 | O=C(O)C(F)(F)C(F)(F)C(F)(F)C(F)(F)C(F)(F)C(F)(F)C(F)(F)C(F)(F)Cl |  | 10 µM (active)
26 | FC(F)(F)C(F)(F)C(F)(F)C(F)(F)C(F)(F)C(F)(F)C(F)(F)C(F)(F)F | inactive | 
27 | OCC(F)(F)C(F)(F)C(F)(F)C(F)F | inactive | 
28 | FC(F)(F)C(F)(F)C(F)(F)C(F)(F)CCI | inactive | 
29 | FC(F)(F)C(F)(F)C(F)(F)C(F)(F)C(F)(F)C(F)(F)C(F)(F)C(F)(F)CCS | inactive | 
30 | FC(F)(F)C(F)(F)C(F)(F)C(F)(F)C(F)(F)C(F)(F)CC1CO1 (stereo unspecified) | inactive | 
31 | O=C(O)C(F)(OC(F)(F)C(F)(OC(F)(F)C(F)(OC(F)(F)C(F)(F)C(F)(F)F)C(F)(F)F)C(F)(F)F)C(F)(F)F (stereo unspecified) | inactive | 
32 | FC(F)(Br)C(F)(F)C(F)(F)C(F)(F)C(F)(F)C(F)(F)Br | inactive | 
33 | O=C(O)C(F)(OC(F)(F)C(F)(OC(F)(F)C(F)(F)C(F)(F)F)C(F)(F)F)C(F)(F)F (stereo unspecified) | inactive | 
34 | O=C(O)C(F)(F)C(F)(F)C(F)(F)C(F)(F)F | inactive | 
35 | N=C(N)C(F)(F)C(F)(F)C(F)(F)C(F)(F)C(F)(F)C(F)(F)C(F)(F)F |  | 22.2 µM (active)
36 | CC(C)(C)C(=O)CC(=O)C(F)(F)C(F)(F)C(F)(F)F |  | 26.6 µM (active)
37 | C=CC(=O)OCC(F)(F)C(F)(F)C(F)(F)C(F)(F)COC(=O)C=C |  | 4.38 µM (active)
38 | O=C(O)C(F)(F)C(F)(F)C(F)F | inactive | 
39 | Cc1ccc(S(=O)(=O)OCC(F)(F)C(F)(F)C(F)(F)C(F)(F)C(F)(F)C(F)F)cc1 |  | 22.9 µM (active)
40 | O=C(Cl)C(F)(F)C(F)(F)C(F)(F)C(F)(F)C(F)(F)C(F)(F)C(F)(F)C(F)(F)F |  | 29.4 µM (active)
41 | FC(F)(I)C(F)(F)C(F)(F)C(F)(F)I |  | 16.9 µM (active)
42 | FC(F)(F)C(F)(F)C(F)(F)C(F)(F)C(F)(F)C(F)(F)CCS | inactive | 

system: TTR (gene 7276); experiment: CCTE_GLTED_hTTR_0.125uM: CCTE's human Transthyretin (hTTR) Inhibition Assay, with 0.125uM TTR, Great Lakes Toxicology and Ecology Division (GLTED) Lab (AID 2284431);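 further: hits lower the fluorescence signal relative to DMSO baseline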
How it was run: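 TTR at 0.125uM incubated 2 h with test chemical; displacement of bound ANSA read by fluorescence (ex 380, em 475). Activity is signal loss versus DMSO baseline.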

Row | SMILES | AC50
43 | c1ccc(B(c2ccccc2)c2ccccc2)cc1 | 1.6 µM (active)
44 | Cc1ccc(S(=O)(=O)NCl)cc1 | 44.5 µM (active)
45 | CC(Cc1ccc(O)c(O)c1)C(C)Cc1ccc(O)c(O)c1 (stereo unspecified) | 0.0909 µM (active)
46 | CCCCC(CC)COP(=O)(O)OCC(CC)CCCC (stereo unspecified) | 5.44 µM (active)
